MOR-DOR inv ag = mu-delta opioid heterodimer inverse agonism; AID 504357; P35372+P41143; 340,000 compounds, 0.21% hits; inhibition, % at 9.3 µM; cell-based MOR-DOR heterodimer luminescence; in the data active = inhibition above about 22%, passing the limit was not always enough;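 note: 0% = cells with DMSO and 100% = wells without cells with DMSO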
OPRM1-OPRD1 ag = OPRM1-OPRD1 heterodimerization agonism. P35372+P41143. cells, luminescence. activation, % at 9.3 µM. 340,000 compounds, 0.3% hits; in the data active = activation above about 18%;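 note: 0% = vehicle-treated cells and 100% = reference agonist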
m5-HT2A agonist = mouse HTR2A agonism via beta-arrestin recruitment; P35363; CHO-K1 mHTR2A beta-arrestin complementation, luminescence; percent of 30 µM serotonin response; activation, % at 7.6 µM; 360,000 compounds, 0.66% hits; AID 624169;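 active = activation above a run cutoff, the mean activation of all tested compounds plus 3 SD, cut at about 14% in these data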;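 note: 0% = plate median of compound wells and 100% = 30 µM serotonin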
Target sequence (P35363 whole entry, looked up): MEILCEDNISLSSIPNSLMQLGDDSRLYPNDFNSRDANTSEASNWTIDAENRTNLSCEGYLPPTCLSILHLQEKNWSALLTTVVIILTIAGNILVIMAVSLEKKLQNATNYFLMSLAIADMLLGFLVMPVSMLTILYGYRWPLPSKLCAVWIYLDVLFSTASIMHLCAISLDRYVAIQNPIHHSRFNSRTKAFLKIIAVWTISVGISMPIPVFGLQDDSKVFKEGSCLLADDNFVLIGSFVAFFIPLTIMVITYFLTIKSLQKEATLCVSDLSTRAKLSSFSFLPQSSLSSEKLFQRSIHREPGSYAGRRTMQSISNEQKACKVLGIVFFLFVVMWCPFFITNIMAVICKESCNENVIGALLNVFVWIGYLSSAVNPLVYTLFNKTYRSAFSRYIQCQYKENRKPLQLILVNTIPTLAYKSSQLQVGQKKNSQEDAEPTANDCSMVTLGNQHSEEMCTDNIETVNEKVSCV
sPLA2-III inh = Inhibits HGIII-sPLA2 liposome hydrolysis, primary screen | Q9NZ20 | QFRET BODIPY PC-A2 liposome hydrolysis, fluorescence | inhibition, % at 12.2 µM | 370,000 compounds, 0.56% hits;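 active = inhibition above mean plus 3 SD of compounds lying within the high and low control bounds, cut at about 19% in these data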;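 note: 0% = median of test compound wells and 100% = no enzyme DMSO wells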
HTR5A ag = HTR5A agonism, opioid heterodimer counter-screen; P47898; HTR5A agonist assay, luminescence, cell-based; activation, % at 9.3 µM; 340,000 compounds, 0.61% hits; in the data active = activation mostly above about 9.5%, no sharp cut-off; inactive = mostly below about 7.6%;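 note: 0% = cells with vehicle only and 100% = reference agonist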
HTR5A inv ag = HTR5A inverse agonism, opioid heterodimer counter-screen | P47898 | HTR5A cell line, luminescence | 340,000 compounds, 0.083% hits | AID 504634 | inhibition, % at 9.3 µM; in the data active = inhibition mostly above about 23%, no sharp cut-off; inactive = mostly below about 18%;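 note: 0% = cells with DMSO and 100% = no-cell wells with DMSO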
OPRM1 ag = OPRM1 agonism in mouse HTR2A counterscreen | AID 624380 | activation, % at 9.3 µM | 2,300 compounds, 5.3% hits | shares compounds with m5-HT2A agonist | U2OS OPRM1 beta-arrestin PathHunter, luminescence; DMSO 0%, DAMGO 9.3 µM 100%;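 active = mean activation above the mean of DMSO-only wells plus 3 SD, cut at about 0.5% in these data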
m5-HT2A ag conf = confirmation of mouse HTR2A serotonin receptor agonists; 2,300 compounds, 19% hits; CHO-K1 PathHunter beta-arrestin recruitment, luminescence; DMSO 0%, 30 µM serotonin 100%; shares compounds with m5-HT2A agonist; activation, % at 7.6 µM; AID 624381;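 active = mean activation across triplicates above the hit threshold derived in the original primary screen, cut at about 15% in these data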
Active calls of the source: *. Most compounds without a hit are left out; they make up all but 2.2% or so of the library.

CC(C)C[C@H]1CN=C(N(C)C)N1CCCCc1ccccc1 was read as MOR-DOR inv ag 24.8, OPRM1-OPRD1 ag -4.4, m5-HT2A agonist 19.7*, sPLA2-III inh -18.0, HTR5A ag 1.6, HTR5A inv ag -0.2, OPRM1 ag -0.5 and m5-HT2A ag conf -3.4.
Screening O=C(Nc1ccccc1)C(=O)Nc1cccnc1 returned MOR-DOR inv ag 10.4, OPRM1-OPRD1 ag -2.0, m5-HT2A agonist 21.8*, sPLA2-III inh 0.1, HTR5A ag -3.6, HTR5A inv ag -7.9, OPRM1 ag -0.5 and m5-HT2A ag conf -2.3.
For COc1cccc(-n2c(SCC(=O)N3CCCCC3)nc3c([nH]c4ccccc43)c2=O)c1 the results were MOR-DOR inv ag 13.7, OPRM1-OPRD1 ag -2.7, m5-HT2A agonist 20.8*, sPLA2-III inh -0.9, HTR5A ag -0.3, HTR5A inv ag 0.8, OPRM1 ag -0.6 and m5-HT2A ag conf -3.6.
CC(C)C(=O)N1CCC(Oc2cccnc2)CC1 was read as sPLA2-III inh 9.1.
COc1cc(CN2CCN(c3ncccn3)CC2)cc(OC)c1 was read as MOR-DOR inv ag 6.8, OPRM1-OPRD1 ag -1.3, m5-HT2A agonist 20.7*, sPLA2-III inh -3.7, HTR5A ag -0.2, HTR5A inv ag 0.5, OPRM1 ag -0.5 and m5-HT2A ag conf 121.1*.
For C(=N\NC1=Nc2cccc3cccc1c23)/c1ccccn1 the results were MOR-DOR inv ag -1.7, OPRM1-OPRD1 ag 0.3, m5-HT2A agonist -1.4, sPLA2-III inh -5.0, HTR5A ag 6.0 and HTR5A inv ag -16.6.
Screening COCCNCC(=O)N1CCCCCC1 returned MOR-DOR inv ag -2.2, OPRM1-OPRD1 ag 0.4, m5-HT2A agonist 16.6*, sPLA2-III inh 0.7, HTR5A ag 5.9, HTR5A inv ag 9.6, OPRM1 ag -0.6 and m5-HT2A ag conf -2.4.
Cn1cccc1C(C#N)(CC#N)c1cccc(F)c1C#N (stereo not given) was read as MOR-DOR inv ag 12.5, OPRM1-OPRD1 ag -2.7, m5-HT2A agonist -0.4, sPLA2-III inh 2.0, HTR5A ag -0.2 and HTR5A inv ag 0.4.
For O=S(=O)(CC1NCc2cc(F)ccc21)NCc1ccccc1 (stereo not given) the results were sPLA2-III inh -0.1.
`CC(=O)Nc1cccc(-c2cc(C(C)=O)c3n(c2=O)CCC3)c1` gave sPLA2-III inh 14.4.
For CC1=NN(C(C#N)c2ccccc2O)C(C)(C)C1 (stereo not given) the results were MOR-DOR inv ag 5.4, OPRM1-OPRD1 ag -1.2, m5-HT2A agonist 4.2, sPLA2-III inh 0.2, HTR5A ag 2.7 and HTR5A inv ag -6.9.
`Cc1ccc2c(c1)[C@H]1[C@H](CO2)[C@H](c2ccccc2)[C@]2(C)C(=O)N(CC3CCCO3)CC(=O)N12` (stereo not given in full) gave MOR-DOR inv ag -5.9, OPRM1-OPRD1 ag 1.0, m5-HT2A agonist 17.7*, sPLA2-III inh 2.7, HTR5A ag -1.3, HTR5A inv ag 12.0, OPRM1 ag -0.5 and m5-HT2A ag conf -2.8.
CN1CCC(N[C@@H](Cc2c[nH]c3ccccc23)C(=O)NCCCc2ccccc2)(C(=O)NCCc2c[nH]c3ccccc23)CC1 was read as sPLA2-III inh -59.2.
For COCCN(C(=O)COC(=O)C1CCCCC1)c1c(N)n(Cc2ccccc2)c(=O)[nH]c1=O the results were m5-HT2A agonist 16.0*, sPLA2-III inh 12.5, OPRM1 ag -0.6 and m5-HT2A ag conf -4.2.
Screening C=C(C)COc1ccc(-c2nc(N)nc(C)c2-c2ccc(OC)cc2)c(O)c1 returned MOR-DOR inv ag -17.8, OPRM1-OPRD1 ag 3.2, m5-HT2A agonist 18.1*, sPLA2-III inh 2.6, HTR5A ag 2.2, HTR5A inv ag -5.1, OPRM1 ag 0.2 and m5-HT2A ag conf 2.0.
`Nc1nnc(-c2ccccc2[N+](=O)[O-])o1` gave MOR-DOR inv ag 11.0, OPRM1-OPRD1 ag -2.4, m5-HT2A agonist 25.6*, sPLA2-III inh 1.6, HTR5A ag 2.6, HTR5A inv ag -7.3, OPRM1 ag -0.4 and m5-HT2A ag conf -5.4.
For CCC(=O)NC(c1cccs1)c1ccc2cccnc2c1O (stereo not given) the results were MOR-DOR inv ag -15.9, OPRM1-OPRD1 ag 3.2, m5-HT2A agonist -5.1, sPLA2-III inh 15.1, HTR5A ag 7.9 and HTR5A inv ag -11.8.
`COC(=O)[C@]12C[C@H](CC(=O)NCCCCc3ccccc3)C(=O)N(Cc3ccc(Cl)cc3Cl)C1=C[C@H](COCc1ccccc1)O[C@@H]2C` gave sPLA2-III inh -18.6.
O=C(CCS(=O)(=O)c1ccccc1Cl)NC1CCCCCC1 was read as MOR-DOR inv ag 7.6, OPRM1-OPRD1 ag -1.9, m5-HT2A agonist 20.9*, sPLA2-III inh 7.8, HTR5A ag -0.2, HTR5A inv ag 0.4, OPRM1 ag -0.3 and m5-HT2A ag conf -1.0.
Cc1cc(OCC(=O)OCC(=O)NCc2ccco2)ccc1Cl was read as MOR-DOR inv ag 7.5, OPRM1-OPRD1 ag -1.1, m5-HT2A agonist 14.5*, sPLA2-III inh -0.3, HTR5A ag 4.0, HTR5A inv ag -10.5, OPRM1 ag -0.6 and m5-HT2A ag conf -2.5.
COc1cc(/C=C/c2ccc3cccc(O)c3n2)ccc1O was read as MOR-DOR inv ag 0.0, OPRM1-OPRD1 ag 0.0, m5-HT2A agonist -6.3, sPLA2-III inh -12.7, HTR5A ag -2.0 and HTR5A inv ag 7.2.
For CCCCN(C(=O)c1cccc2c(=O)c(C)c(-c3ccccc3)oc12)c1ccccc1 the results were MOR-DOR inv ag -63.2, OPRM1-OPRD1 ag 8.8, m5-HT2A agonist 38.2*, sPLA2-III inh -11.1, HTR5A ag 10.1, HTR5A inv ag -10.4, OPRM1 ag -0.1 and m5-HT2A ag conf 9.6.
For Nc1ccc2c(c1)Cc1cc(Cl)c(Cl)cc1-2 the results were MOR-DOR inv ag -15.8, OPRM1-OPRD1 ag 3.0, m5-HT2A agonist 0.0, sPLA2-III inh 17.7, HTR5A ag 4.0 and HTR5A inv ag -16.3.
`COc1ccc(CNC(=O)C2CCCN(c3nc4ccccc4o3)C2)cc1` (stereo not given) gave sPLA2-III inh 8.1.
Screening COC(=O)[C@]12C[C@H](CC(=O)NCC3CCCCC3)C(=O)N(Cc3ccc(Cl)cc3Cl)C1=C[C@H](C(C)C)O[C@@H]2C1CC1 returned sPLA2-III inh 15.9.
`Cc1cc(C(=O)CSc2nnc(-c3ccc(F)cc3)o2)c(C)n1CC1COc2ccccc2O1` (stereo not given) gave MOR-DOR inv ag 7.4, OPRM1-OPRD1 ag -1.2, m5-HT2A agonist 16.2*, sPLA2-III inh -4.5, HTR5A ag 1.5, HTR5A inv ag 3.8, OPRM1 ag -0.5 and m5-HT2A ag conf 0.1.
COc1ccc2ccccc2c1/C=N/NC(=O)c1ccc(C)nc1 was read as MOR-DOR inv ag 11.6, OPRM1-OPRD1 ag -2.5, m5-HT2A agonist -7.9, sPLA2-III inh -4.9, HTR5A ag 4.2 and HTR5A inv ag -16.1.
CCN(CC)CCCN(Cc1cc2cc3c(cc2[nH]c1=O)OCO3)C(=S)NCCCN(C)C was read as MOR-DOR inv ag 3.8, OPRM1-OPRD1 ag -0.7, m5-HT2A agonist -5.3, sPLA2-III inh 3.2, HTR5A ag 3.1 and HTR5A inv ag 11.9.
COC(=O)C1=C(C)N(C)C(=O)/C1=C\c1ccco1 was read as MOR-DOR inv ag 5.4, OPRM1-OPRD1 ag -1.0, m5-HT2A agonist 2.0, sPLA2-III inh 1.5, HTR5A ag 4.9 and HTR5A inv ag 12.9.
